Drawing on the OligoGym collection, this text covers sensor-assay potency score (higher = more potent) for 20 sequences.
Also: reference of the scale not given here.

The first assay deals with CDC42SE1. In words: pooled miR-30 sensor sort-seq; sequence = guide strand. Particulars: shRNA.
On to TTGGATCTCATCTGCTCCTGAA, for which the sensor-assay potency score (higher = more potent) was -0.616.

With ATCATGGTCCGGTCAATCCGTC, the sensor-assay potency score (higher = more potent) was -1.39.

Turning to TCATCTGCTCCTGAACTGCACC, the sensor-assay potency score (higher = more potent) was -1.23.

In the case of TCTTCTTCTTCGGCTGGGGTTT, the sensor-assay potency score (higher = more potent) was -1.24.

As for TTTCTCTACCACACAGCAGCCC, the sensor-assay potency score (higher = more potent) was -0.51.

For TGGGGTTTCTCTACCACACAGC, the sensor-assay potency score (higher = more potent) is -1.01.

As for TCATGGCAAGTCCATCTCCGGC, the sensor-assay potency score (higher = more potent) is -1.88.

For TGCTCCATGGCCTATCTCGGTT, the sensor-assay potency score (higher = more potent) is -1.52.

Take TTGCTCCATGGCCTATCTCGGT: the sensor-assay potency score (higher = more potent) was -1.82.

The target in another assay is CDCA7L. Described as above. The settings on record: shRNA.
As to TAGCCTTATCTTCTTCTTCATC, the sensor-assay potency score (higher = more potent) was -1.31.

Turning to TCGCACACCACAGCAACCCTGG, the sensor-assay potency score (higher = more potent) is -0.788.

As to TTCTGTATAAAAACACAACTGT, the sensor-assay potency score (higher = more potent) is -0.22.

In turn, TAGACCTGCTTCTTCTAGGGGT came in with a sensor-assay potency score (higher = more potent) of 0.0946.

As to TAGTGAGTCAAAACTATCGCAG, the sensor-assay potency score (higher = more potent) was -0.978.

In the case of TTTTCTAAGTCCTCTTCGGTGA, the sensor-assay potency score (higher = more potent) came out at 0.0411.

In turn, TTCGGTGATATCCTCCACTGGC showed a sensor-assay potency score (higher = more potent) of 0.00353.

For the sequence TATCATAGATTTTATCTCGAAC, the sensor-assay potency score (higher = more potent) is -0.423.

For AAACTCTTCATCATCACTGGGG, the sensor-assay potency score (higher = more potent) was determined as 0.515.

As to TAAAAATTCTTCTTAGCTCTTC, the sensor-assay potency score (higher = more potent) is 0.664.

For TATACGGTGACGTCGTCTGTAC, the sensor-assay potency score (higher = more potent) was -0.513.
